# According to PubChem BioAssay (NCI):
# The panel holds about 83,000 compounds, 20% with a hit somewhere; the sample as a whole holds those more often.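 A percent growth of 40 corresponds to 60% growth inhibition; 0 means no net growth; -100 means all cells died. Active threshold: below 10.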 Values without a mark were called inactive. Active and inactive are the calls of the source.
# Columns and labels:
# Assay in all cases: NCI-60 one-dose screen, 48 h (100 = growth as untreated, 0 = no growth, -100 = all killed)
# Settings in all cases: 10 µM unless noted
# SR leukemia = test system: SR leukemia
# RPMI-8226 leukemia = test system: RPMI-8226 leukemia
# OVCAR-5 ovarian = test system: OVCAR-5 ovarian
# OVCAR-4 ovarian = test system: OVCAR-4 ovarian
# SK-OV-3 ovarian = test system: SK-OV-3 ovarian
# IGROV1 ovarian = test system: IGROV1 ovarian
# OVCAR-3 ovarian = test system: OVCAR-3 ovarian
# HS 578T breast = test system: HS 578T breast
# NCI/ADR-RES ovarian = test system: NCI/ADR-RES ovarian
# T-47D breast = test system: T-47D breast
# BT-549 breast = test system: BT-549 breast
# MDA-MB-435 melanoma = test system: MDA-MB-435 melanoma
# SW-620 colon = test system: SW-620 colon
# MCF7 breast = test system: MCF7 breast
# HCT-116 colon = test system: HCT-116 colon
# HCC-2998 colon = test system: HCC-2998 colon
# KM12 colon = test system: KM12 colon
Compound,growth (SR leukemia),growth (RPMI-8226 leukemia),growth (OVCAR-5 ovarian),growth (OVCAR-4 ovarian),growth (SK-OV-3 ovarian),growth (IGROV1 ovarian),growth (OVCAR-3 ovarian),growth (HS 578T breast),growth (NCI/ADR-RES ovarian),growth (T-47D breast),growth (BT-549 breast),growth (MDA-MB-435 melanoma),growth (SW-620 colon),growth (MCF7 breast),growth (HCT-116 colon),growth (HCC-2998 colon),growth (KM12 colon)
COc1cc(C(=O)c2cnc(-c3c[nH]c4cccc(C)c34)[nH]2)cc(OC)c1OC,4.87% (active),10%,46.5%,34.5%,41.1%,22.1%,-49% (active),21.2%,3.24% (active),52.2%,38.3%,-43.5% (active),18%,17.7%,-10.4% (active),20.1%,0.911% (active)
O=C1CCC(C(=O)NCCNCCNC(=O)C2CCC(=O)N2)N1 (centres undefined),103%,95.8%,112%,109%,98%,110%,106%,94.1%,105%,85%,81.3%,104%,94.8%,98.3%,87.8%,105%,102%
c1ccc2cc(C[n+]3ccn(CCCCCCCCCCCCn4cc[n+](Cc5ccc6ccccc6c5)c4)c3)ccc2c1,-50% (active),-70.7% (active),-25.3% (active),-60.1% (active),-47.9% (active),-73.8% (active),-88.7% (active),-59.2% (active),61.7%,-53.1% (active),-82.8% (active),-97.1% (active),-55.7% (active),-70.5% (active),-61.8% (active),-83.4% (active),-86.9% (active)
CC(C)c1cc(C(C)C)c(S(=O)(=O)Oc2ccc(NC(=O)c3ccc(Cl)cc3)cc2)c(C(C)C)c1,25.9%,16.4%,86.4%,39.6%,78.2%,47.1%,31.6%,39.5%,35.6%,7.98% (active),20.4%,41.4%,21.7%,16.3%,8.78% (active),26.3%,18.4%
CC(=O)CC[C@H]1C(=O)N[C@@H](C(C)C)C(=O)N[C@@H](Cc2cc(O)cc(F)c2)C(=O)N2CCC[C@H](N2)C(=O)O[C@H](/C(C)=C/C=C/C(=O)OC(C)(C)C)C/C=C/C=C/[C@H](O)[C@H](C)[C@H]1O,16.7%,37.1%,88.6%,56.6%,48.8%,43.8%,54.2%,55.9%,77.7%,55%,39.6%,43%,25.4%,48.2%,26.6%,51.8%,34.1%
CCOC(=O)c1c(C)nc2c(c1N)CC(=O)N2Cc1ccc(F)cc1,99.5%,80.1%,103%,94.7%,95%,104%,99.5%,91.5%,99%,73.2%,72.5%,99.8%,92.2%,96.1%,87.6%,103%,97.7%
Cc1nn(-c2ccccc2)c2c1N=c1s/c(=C\c3ccc(C(F)(F)F)cc3)c(=O)n1CN2,97.9%,16.2%,93.4%,51.2%,91.5%,68.3%,138%,96.9%,40.4%,54%,72.2%,61.4%,75.7%,56.9%,27.8%,74.2%,97.2%
COc1cc(C(=O)c2cnc(-c3cccc4[nH]ccc34)[nH]2)cc(OC)c1OC,13.9%,15.8%,50.1%,38.9%,35.6%,26.6%,-18.1% (active),30.9%,11.2%,70.6%,40.2%,-34.8% (active),19.7%,22.4%,-8.06% (active),20.9%,4.18% (active)
c1ccc(Cc2nn3cc(-c4ccccc4)nc3s2)cc1,82.1%,98.3%,109%,106%,112%,106%,105%,115%,102%,87.6%,102%,114%,109%,87.2%,78.9%,103%,96.5%
O=C(COc1ccc(/C=C2\Cc3ccc(Cl)cc3C2=O)cc1)Nc1nc2ccccc2s1,75.5%,93.1%,108%,109%,104%,-61.5% (active),104%,91%,99.2%,101%,124%,113%,112%,103%,102%,115%,117%
Cc1ccc2c(-c3cc(-c4ccccc4)nc(N)c3C#N)cc(=O)oc2c1,100%,101%,96.9%,114%,104%,110%,106%,90.2%,95.2%,86%,75.8%,106%,107%,100%,87.1%,96.4%,97.4%
C=C1C(=O)O[C@H]2[C@H]1CC/C(COC(=O)C(C)c1ccc(CC(C)C)cc1)=C\CC[C@@]1(C)O[C@@H]21 (some centres undefined),-1.31% (active),-23% (active),74.1%,8.73% (active),102%,-69% (active),1.75% (active),-4.39% (active),14.6%,-35% (active),-1.34% (active),-11.7% (active),-60.1% (active),9.15% (active),-73.7% (active),72.2%,31.8%
c1ccc2cc(C[n+]3ccn(CCCCCCn4cc[n+](Cc5ccc6ccccc6c5)c4)c3)ccc2c1,69%,65.5%,60.4%,40.8%,55.6%,58.1%,62.4%,68.5%,100%,38.5%,9.69% (active),59.2%,95.5%,49.8%,45.2%,59.4%,41.2%
CCN(CC)c1ccc(C2=NN(C(C)=O)C(c3cc(OC)c(OC)c(OC)c3)C2)cc1 (centres undefined),-23.6% (active),2.54% (active),39%,46.9%,31.5%,-45.1% (active),-64.8% (active),-12.2% (active),-23.9% (active),47.2%,-36.3% (active),-53% (active),22.3%,27%,6.95% (active),-6.47% (active),-17% (active)
COc1ccc(-c2nc3sc(-c4ccc(Cl)cc4)cn3n2)cc1,51.1%,44.9%,52%,-63.3% (active),49.5%,7.07% (active),24.7%,27%,45.6%,54.9%,97.6%,75%,59.6%,48.9%,-16.3% (active),78.6%,54.7%
CCc1ccc(Oc2c(-c3ccc(OCc4ccc(Cl)cc4)cc3O)nn(C)c2C(F)(F)F)cc1,-26.4% (active),-16.8% (active),13.2%,12.5%,-6.92% (active),24.3%,-20.9% (active),7.74% (active),-3.62% (active),-8.15% (active),-12% (active),1.36% (active),7.28% (active),6.53% (active),-62.4% (active),12.8%,-5.25% (active)
COc1ccc(-c2nc(NN)c3c(C)nn(-c4ccc(F)cc4)c3n2)cc1,28.3%,54.8%,95.6%,62.7%,29.4%,51.2%,12%,25%,34.7%,38.6%,46.8%,0.816% (active),22.9%,26.2%,18.7%,76.6%,29.1%
